Screens as filed in PubChem.
Fam108B counter: mouse Fam108B serine hydrolase inhibitors, primary screen, counter-screen for RBBP9 inhibitor project, biochemical, fluorescence polarization; recombinant Fam108B, FP-Rh probe fluorescence polarization; inhibition, % at 9.51 µM; actives 0.33% (n = 300,000);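 active = inhibition above the screen mean inhibition plus 3 SD, computed separately per campaign, cut at about 18% in these data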;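 also: inhibitors lower polarization as less probe binds the enzyme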
PAD4 inh: human PAD4 inhibitors, primary screen, biochemical, fluorescence polarization, 1536-well format | Protein-arginine deiminase type-4 (Homo sapiens), Q9UM07 | recombinant PAD4, RCA probe fluorescence polarization | inhibition, % at 6.36 µM | actives 0.41% (n = 330,000);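 active = percent inhibition above a cutoff equal to the mean of all tested compounds plus 3 SD, cut at about 15% in these data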;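 also: 0% = PAD4 with RCA probe and DMSO and 100% = probe without PAD4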
LYPLA2 inh: LYPLA2 inhibitors, primary screen, counter-screen for PME1 inhibitor project, biochemical, fluorescence polarization, FP-Rh probe ABPP; Acyl-protein thioesterase 2 (Homo sapiens), O95372; inhibition, % at 5.9 µM; actives 0.38% (n = 320,000); recombinant LYPLA2;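 active = inhibition above the screen-wide mean plus 3 SD, limit set per campaign, cut at about 26% in these data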;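 also: 0% = LYPLA2 with DMSO and 100% = wells lacking LYPLA2 enzyme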
Target sequence (O95372 whole entry, looked up): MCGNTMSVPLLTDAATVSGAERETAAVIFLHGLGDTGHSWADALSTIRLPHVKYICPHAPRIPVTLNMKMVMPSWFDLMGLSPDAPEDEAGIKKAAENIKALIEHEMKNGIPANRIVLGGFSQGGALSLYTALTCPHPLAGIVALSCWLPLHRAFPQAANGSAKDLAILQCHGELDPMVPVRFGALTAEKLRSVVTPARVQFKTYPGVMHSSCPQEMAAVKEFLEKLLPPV
LYPLA1 inh: LYPLA1 inhibitors, primary screen, counter-screen for PME1 inhibitor project, biochemical, fluorescence polarization, FP-Rh probe ABPP | Acyl-protein thioesterase 1 (Homo sapiens), O75608 | recombinant LYPLA1 | inhibition, % at 5.9 µM | actives 0.16% (n = 320,000) | AID 2174, 2009;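 active = inhibition above the mean of all tested compounds plus 3 SD, set per campaign, cut at about 14% in these data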;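 also: inhibitors block serine hydrolase probe labeling of LYPLA1 so polarization falls; 0% = enzyme with DMSO and 100% = wells lacking LYPLA1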
Target sequence (O75608 whole entry, looked up): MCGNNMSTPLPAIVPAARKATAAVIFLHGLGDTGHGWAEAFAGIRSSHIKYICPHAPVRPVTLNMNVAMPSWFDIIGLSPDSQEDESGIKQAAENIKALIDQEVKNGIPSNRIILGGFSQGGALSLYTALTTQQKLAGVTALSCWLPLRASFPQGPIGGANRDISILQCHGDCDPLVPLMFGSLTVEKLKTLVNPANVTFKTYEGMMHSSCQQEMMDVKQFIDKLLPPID
GSTO1 counter: inhibitors of recombinant GSTO1, primary screen, counter-screen for RBBP9 inhibitor project, biochemical, fluorescence polarization | inhibition, % at 5.96 µM | actives 1.1% (n = 300,000) | activity-based probe fluorescence polarization;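 active = inhibition above the campaign mean inhibition plus 3 SD, cut at about 35% in these data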;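 also: 0% = GSTO1-1 with DMSO and 100% = wells lacking GSTO1-1 enzyme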
PME-1 primary: PME-1 inhibitors via competitive probe labeling, primary screen, biochemical, fluorescence polarization, FP-Rh probe, HTS | actives 0.53% (n = 320,000) | recombinant PME-1 | Protein phosphatase methylesterase 1 (Homo sapiens), Q9Y570 | inhibition, % at 5.9 µM | AID 2130, 2009;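 active = inhibition above the campaign mean of all compounds plus 3 SD, cut at about 26% in these data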;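 also: competitive labeling of PME-1 active site by serine hydrolase directed probe; 0% = PME-1 with DMSO and 100% = wells lacking PME-1 enzyme; inhibitors block probe labeling so polarization falls and inhibition rises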
PAD4 confirm: human PAD4 inhibitors, confirmation, biochemical, fluorescence polarization; inhibition, % at 6.36 µM; recombinant PAD4, RCA probe fluorescence polarization; AID 488796, 2010; shares compounds with PAD4 inh; actives 28% (n = 1,200);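 active = mean inhibition across replicates above the hit cutoff set by the earlier primary screen, cut at about 15% in these data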;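 also: inhibitors block active-site labeling by the probe so polarization falls; 0% = PAD4 with probe and DMSO and 100% = probe without PAD4 enzyme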
Active calls of the source: *; · = not tested or not shown. Only some compounds are listed: those with a hit (about 1.8% of all), similar ones and a draw of the others.

SMILES	Fam108B counter	PAD4 inh	LYPLA2 inh	LYPLA1 inh	GSTO1 counter	PME-1 primary	PAD4 confirm
CC(=O)c1ccc(Sc2nnnn2-c2ccccc2)c([N+](=O)[O-])c1	1.7	16.6*	5.6	-2.5	13.2	1.7	13.6
CN(c1ccc(Br)cc1)S(=O)(=O)c1ccc2[nH]cc(C(=O)NCCN3CCOCC3)c(=O)c2c1	-3.9	4.7	-1.6	0.3	-20.2	1.9	·
Cc1cc(C)c2c(c1)-c1c(ssc1=S)C(C)(C)N2C(=O)CN1C(=O)c2ccccc2C1=O	-0.5	23.6*	6.4	-0.7	-8.3	4.0	38.5*
CC(C)c1ccc(O)c(N)c1	9.1	-4.0	0.4	3.0	15.7	5.5	·
CN1C(=O)CC(C(=O)Nc2ccc(F)cc2)SC1=Nc1ccc2c(c1)OCO2 (stereo not given)	2.9	2.7	8.8	-1.5	0.5	-2.9	·
Cc1c(NC(=O)C(C)OC(=O)c2cccnc2Cl)c(=O)n(-c2ccccc2)n1C (stereo not given)	·	-43.4	2.2	1.0	·	4.4	·
CCC(C)Sc1ccc([C@H]2N[C@@](Cc3ccccc3)(C(=O)OC)[C@H]3C(=O)N(CC)C(=O)[C@@H]23)cc1 (stereo not given in full)	4.9	2.9	-4.1	4.2	10.8	-1.4	·
CC1CCCCN1CCNC(=O)C1CCCN(S(=O)(=O)c2cccc3nsnc23)C1 (stereo not given)	1.8	-4.6	-1.2	-1.3	1.7	7.4	·
Cc1cc(N(C)NC(=S)Nc2ccccc2)nc(C)n1	1.4	52.0*	3.0	-2.9	0.0	5.7	10.6
COc1cc(C#N)c(N=C(SCC#N)N2CCOCC2)cc1OC	-3.0	24.9*	4.8	1.3	13.3	-4.4	28.2*
CCN(c1ccccc1)S(=O)(=O)c1ccc(Cl)c(NC(=O)CSc2ncn[nH]2)c1	0.4	3.4	-3.8	2.0	0.8	15.6	·
CN(C)C(CNC(=O)CCNC(=O)c1ccc(Cl)cc1)c1ccco1 (stereo not given)	-0.1	1.3	-0.3	0.3	8.0	0.9	·
Cc1cc2cc(CNC(=O)COc3ccccc3)ccc2n1C	8.8	32.5*	8.2	6.8	3.5	8.5	5.9
COc1cc2c(C#N)c(N3CCCCC3)nc(N)c2c(N)n1	7.8	-7.1	-1.7	1.6	-1.7	15.8	·
Cc1ccc(C)c(-n2nnnc2Sc2nnnn2-c2ccccc2)c1	-1.2	18.2*	2.7	-0.7	-1.8	-4.5	25.5*
CN(C)CCCNc1cc(O)c2ncccc2c1	·	15.7*	·	·	·	·	-9.8
COc1ccc(C(=O)NNC(=S)NC(=O)c2cc(-c3ccccc3)nc3ccccc23)cc1	-5.6	15.0*	-21.6	-12.7	-61.8	-0.7	6.4
CNc1ccccc(-c2ccc3ccccc3n2)c1=O	13.1	20.5*	-3.1	-4.0	22.9	0.4	6.7
C=CCc1cc(OC)ccc1OCCCCn1cncn1	-1.3	-0.6	6.6	-1.3	-6.3	0.8	·
CCN(CC)S(=O)(=O)c1ccc(OC)c(NC(=S)Nc2ccc(C)c(C)c2)c1	-5.6	-1.2	-2.4	-6.9	-5.1	9.3	·
CC(NC(=O)CCc1nnc(-c2ccc(-c3ccccc3)cc2)o1)c1nc2ccccc2[nH]1 (stereo not given)	-8.5	-6.1	-1.6	-7.5	-6.5	-0.9	·
C=CCOC(=O)/C(=C\c1ccccc1)NC(=O)c1ccc(C)cc1	-1.1	0.0	1.5	0.1	8.4	3.0	·
COc1ccc(NC(=O)Cn2c([N+](=O)[O-])cnc2C)cc1Cl	0.7	-3.2	24.3	-0.7	-0.7	1.6	·
N#Cc1nc(N2CCCCC2)nc(N2CCOCC2)n1	6.2	18.5*	-0.2	-1.3	-1.4	-2.1	23.8*
CCCCN1C(=O)Nc2ccccc2S1=O (stereo not given)	3.3	15.8*	-1.3	5.0	13.2	1.3	10.3
